# From PubChem BioAssay (EPA / NIEHS)
# Records with an inconclusive call do not appear. The source made the active and inactive calls. How the source made its calls: active means hit-call score of the fitted dose curve at least 0.9, where 1 is the maximum; inconclusive means response in the unintended direction; inactive means score below 0.9.
# Columns and labels:
# [1] = TOX21_p53_BLA_p2_viability: Viability Assessment in the Tox21 HCT-116 p53 Agonism Beta-lactamase Assay, Phase 2 (AID 2283591);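 further: compound exposure lasted 16 h at 37 °C; actives lower the ATP signal meaning cytotoxicity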
# In short: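 HCT-116 p53-bla cells (4000/well) rested 5 h at 37C, then received compounds in DMSO (217-fold dilution) for 16 h at 37C, 5% CO2. After the CCF4 read, CellTiter-Glo was added; ATP luminescence was read after 30 min at room temperature.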
# [2] = biological target: Cellular tumor antigen p53 (Homo sapiens) (UniProt P04637); assay: TOX21_p53_BLA_p2_ratio: Tox21 HCT-116 p53 Agonism Beta-lactamase Assay, Ratio, Phase 2 (AID 2283592)
# Sequence of Cellular tumor antigen p53 (Homo sapiens) (P04637 whole entry, looked up): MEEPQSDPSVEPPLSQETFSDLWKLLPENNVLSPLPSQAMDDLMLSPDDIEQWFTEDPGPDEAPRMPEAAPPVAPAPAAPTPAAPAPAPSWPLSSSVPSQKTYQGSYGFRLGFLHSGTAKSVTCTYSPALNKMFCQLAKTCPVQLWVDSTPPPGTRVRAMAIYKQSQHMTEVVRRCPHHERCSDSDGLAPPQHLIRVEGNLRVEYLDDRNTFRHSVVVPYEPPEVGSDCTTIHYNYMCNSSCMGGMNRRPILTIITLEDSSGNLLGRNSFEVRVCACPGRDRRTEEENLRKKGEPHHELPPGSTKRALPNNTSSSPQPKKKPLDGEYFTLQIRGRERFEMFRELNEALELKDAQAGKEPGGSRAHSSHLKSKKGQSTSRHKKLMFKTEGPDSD
# In short: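 Plated HCT116 p53-bla cells (4000/well) received compound after 5 h, then 16 h at 37C/5% CO2. CCF4-AM added, 2 h RT. Ratio of 460 to 530 nm emission taken as the p53 reporter signal.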
# [3] = biological target: Cellular tumor antigen p53 (Homo sapiens) (UniProt P04637); assay: TOX21_p53_BLA_p3_ratio: Tox21 HCT-116 p53 Agonism Beta-lactamase Assay, Ratio, Phase 3 (AID 2283596)
# In short: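 Cells were seeded at 4000/well, rested 5 h at 37C, then dosed with DMSO compound solutions (217-fold dilution) for 16 h. CCF4-AM substrate was loaded for 2 h at room temperature, and the 460/530 nm emission ratio was fitted for gain of signal versus DMSO.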
# [4] = biological target: Cellular tumor antigen p53 (Homo sapiens) (UniProt P04637); assay: TOX21_p53_BLA_p5_ratio: Tox21 HCT-116 p53 Agonism Beta-lactamase Assay, Ratio, Phase 5 (AID 2283599)
# In short: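 HCT-116 cells carrying a p53-inducible beta-lactamase reporter were seeded at 4000 cells/well and dosed after 5 h with compound in DMSO (217-fold dilution). After 16 h at 37C, CCF4-AM substrate was added for 2 h, and the 460/530 nm emission ratio was scored as gain-of-signal versus DMSO.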
# [5] = biological target: Cellular tumor antigen p53 (Homo sapiens) (UniProt P04637); assay: TOX21_p53_BLA_p4_ratio: Tox21 HCT-116 p53 Agonism Beta-lactamase Assay, Ratio, Phase 4 (AID 2283601)
# In short: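 HCT116 cells carrying an inducible beta-lactamase reporter were plated at 4000 cells/well, rested 5 h, then exposed to compounds in DMSO (217-fold dilution) for 16 h at 37C. CCF4-AM substrate was loaded 2 h at room temperature; 460/530 nm emission ratio scored gain-of-signal versus DMSO.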
# [6] = Tanguay_ZF_120hpf_MORT_legacy: (Legacy) Oregon State University Tanguay Lab 120 Hour Post-fertilization zebrafish Assay for Mortality (AID 2283633)
# In short: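 5D WT zebrafish, chorion removed 4 hpf; 1 embryo/well from 6 hpf; static exposure to 120 hpf, 28C, dark, sealed. Final DMSO 0.64%. Readout: binary mortality, brightfield, 24 + 120 hpf; DMSO as negative control.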
# [7] = Tanguay_ZF_120hpf_YSE_legacy: (Legacy) Oregon State University Tanguay Lab 120 Hour Post-fertilization zebrafish Assay for Yolk Sac Edema (AID 2283634);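 on AC50: actives raise the incidence of yolk sac edema above the DMSO baseline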
# In short: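 Dechorionate (pronase, 4 hpf) → place one 6 hpf embryo per well → static compound exposure, sealed and foil-covered, 28C, to 120 hpf → record yolk sac edema as present or absent. Final DMSO 0.64%.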
# [8] = Tanguay_ZF_120hpf_AXIS_legacy: (Legacy) Oregon State University Tanguay Lab 120 Hour Post-fertilization zebrafish Assay for Body Axis Malformation (AID 2283635);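 on AC50: potency for an increased fraction of larvae scored with body axis malformation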
# In short: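 Chorion is removed with pronase at 4 hpf, then single 6 hpf embryos are dosed (final DMSO 0.64%) and held statically at 28C in sealed, foil-covered plates. At 120 hpf body axis malformation is recorded as present or absent.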
# [9] = Tanguay_ZF_120hpf_EYE_legacy: (Legacy) Oregon State University Tanguay Lab 120 Hour Post-fertilization zebrafish Assay for Eye Malformation (AID 2283636);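 further: binary presence or absence of eye malformation scored by brightfield in 120 hpf larvae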
# In short: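 Static waterborne exposure of dechorionated zebrafish embryos (strain Tropical 5D), 6 to 120 hpf, sealed plates at 28C, 0.64% DMSO vehicle. Eye malformation is scored as a binary endpoint, with gain of signal analysed relative to DMSO.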
# [10] = Tanguay_ZF_120hpf_SNOU_legacy: (Legacy) Oregon State University Tanguay Lab 120 Hour Post-fertilization zebrafish Assay for Snout Malformation (AID 2283637)
# In short: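 Dechorionated zebrafish, individually housed from 6 hpf in covered, sealed wells at 28C with 0.64% DMSO vehicle, were examined at 120 hpf for snout malformation. Responses were binary and analysed positive-direction relative to DMSO.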
# [11] = Tanguay_ZF_120hpf_JAW_legacy: (Legacy) Oregon State University Tanguay Lab 120 Hour Post-fertilization zebrafish Assay for Jaw Malformation (AID 2283638);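 on AC50: active means more embryos with jaw malformation than DMSO controls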
# In short: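 Steps: dechorionate 4 hpf embryos (pronase); plate 1/well at 6 hpf; add test chemical, 0.64% DMSO final; seal, cover, hold at 28C statically to 120 hpf; score jaw defect presence/absence microscopically. Dead embryos not scored.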
# [12] = Tanguay_ZF_120hpf_OTIC_legacy: (Legacy) Oregon State University Tanguay Lab 120 Hour Post-fertilization zebrafish Assay for Otic Vesicle Malformation (AID 2283639)
# In short: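 Binary scoring of otic vesicle defects at 120 hpf in zebrafish (Tropical 5D) held under static exposure at 28C, sealed and shaded, with final DMSO 0.64%. Embryos dying by 24 or 120 hpf excluded; fitted positively against DMSO.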
# [13] = Tanguay_ZF_120hpf_PE_legacy: (Legacy) Oregon State University Tanguay Lab 120 Hour Post-fertilization zebrafish Assay for Pericardial Edema (AID 2283640);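 on AC50: potency for increased incidence of pericardial edema versus DMSO baseline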
# In short: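 Embryos from wild-type 5D adults were staged, then dosed in 0.64% DMSO. They were kept sealed in the dark at 28C until 120 hpf. Pericardial edema was then recorded as present or absent.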
# [14] = Tanguay_ZF_120hpf_BRAI_legacy: (Legacy) Oregon State University Tanguay Lab 120 Hour Post-fertilization zebrafish Assay for Brain Malformation (AID 2283641)
# In short: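 Wild-type 5D larvae, static waterborne exposure to 120 hpf, 28C, 0.64% v/v DMSO. Brightfield scoring of brain defects, binary; dead embryos excluded. Positive ctrl 5uM trimethyltin chloride.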
# [15] = Tanguay_ZF_120hpf_SOMI_legacy: (Legacy) Oregon State University Tanguay Lab 120 Hour Post-fertilization zebrafish Assay for Somite Malformation (AID 2283647)
# In short: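 Read-out: presence or absence of somite malformation in 120 hpf larvae, gain-of-signal relative to DMSO baseline. Embryos lacked chorion (pronase, 4 hpf) and were exposed statically from 6 hpf at 28C; dead larvae not scored.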
# [16] = Tanguay_ZF_120hpf_PFIN_legacy: (Legacy) Oregon State University Tanguay Lab 120 Hour Post-fertilization zebrafish Assay for Pectoral Fin Malformation (AID 2283648);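 further: each larva judged yes or no for fin defect by brightfield with dead larvae skipped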
# In short: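 Scoring of pectoral fin malformation was binary, made at 120 hpf on larvae exposed statically from 6 hpf after enzymatic chorion removal. Activity was fitted upward relative to DMSO controls at 0.64% (vol/vol).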
# [17] = ATG_XTT_Cytotoxicity: Cytotoxicity Assessment in the Attagene TRANS-FACTORIAL HepG2 Assay (AID 2283584)
# In short: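 Cells: human HepG2, transiently transfected with MRTU reporter constructs. Exposure 24 h. Readout: XTT, cell number. Baseline/neg ctrl DMSO; loss-of-signal scored.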
# [18] = TOX21_p53_BLA_p3_viability: Viability Assessment in the Tox21 HCT-116 p53 Agonism Beta-lactamase Assay, Phase 3 (AID 2283593);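 further: cells exposed to compound for 16 h before reading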
# In short: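 HCT-116 cells (4000/well) rested 5 h at 37C, then got DMSO compounds by pin tool (217-fold dilution) for 16 h at 37C, 5% CO2. After the bla read, CellTiter-Glo was added and luminescence read at 30 min, room temperature.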
# [19] = TOX21_p53_BLA_p4_viability: Viability Assessment in the Tox21 HCT-116 p53 Agonism Beta-lactamase Assay, Phase 4 (AID 2283597);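 further: hits lower the luminescence signal meaning cytotoxicity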
# In short: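 Readout: ATP luminescence (CellTiter-Glo), measured 30 min after reagent addition at RT. The reagent followed a 2 h CCF4-AM incubation, and the cells had been exposed to compound for 16 h at 37C.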
# [20] = TOX21_p53_BLA_p5_viability: Viability Assessment in the Tox21 HCT-116 p53 Agonism Beta-lactamase Assay, Phase 5 (AID 2283600)
# In short: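 Workflow: seed 4000 cells per well, wait 5 h, add compounds (DMSO, 217-fold dilution), incubate 16 h, load CCF4-AM 2 h, add CellTiter-Glo, read luminescence after 30 min.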
structure (smiles),measurement,setting,value
CC(C)(O)c1ccc(CNC(=O)c2cccnc2Oc2ccc3nonc3c2)cc1,outcome,[1],inactive
same,outcome,[2],inactive
same,outcome,[3],inactive
same,outcome,[4],inactive
same,outcome,[5],inactive
same,outcome,[6],inactive
same,outcome,[7],inactive
same,outcome,[8],inactive
same,outcome,[9],inactive
same,outcome,[10],inactive
same,outcome,[11],inactive
same,outcome,[12],inactive
same,outcome,[13],inactive
same,outcome,[14],inactive
same,outcome,[15],inactive
same,outcome,[16],inactive
CCO[Si](CCCNC(N)=O)(OCC)OCC,outcome,[17],inactive
same,outcome,[1],inactive
same,outcome,[2],inactive
same,outcome,[18],inactive
same,outcome,[3],inactive
same,outcome,[4],inactive
same,outcome,[5],inactive
same,outcome,[6],inactive
same,outcome,[8],inactive
same,outcome,[9],inactive
same,outcome,[10],inactive
same,outcome,[11],inactive
same,outcome,[12],inactive
same,outcome,[13],inactive
same,outcome,[14],inactive
same,outcome,[15],inactive
same,outcome,[16],inactive
COc1cccc([C@H](O)C2CCN(CCc3ccc(F)cc3)CC2)c1OC,outcome,[1],inactive
same,outcome,[18],inactive
same,outcome,[19],inactive
same,outcome,[4],inactive
same,outcome,[20],inactive
same,outcome,[6],inactive
same,AC50,[7],44.9 µM (active)
same,AC50,[8],34 µM (active)
same,outcome,[9],inactive
same,AC50,[10],45.8 µM (active)
same,outcome,[11],inactive
same,outcome,[12],inactive
same,AC50,[13],38.7 µM (active)
same,outcome,[14],inactive
same,outcome,[15],inactive
c1ccc2ccccc2c1,outcome,[17],inactive
same,outcome,[1],inactive
same,outcome,[2],inactive
same,outcome,[18],inactive
same,outcome,[3],inactive
same,outcome,[4],inactive
same,outcome,[20],inactive
same,outcome,[5],inactive
same,outcome,[6],inactive
same,outcome,[8],inactive
same,outcome,[10],inactive
same,outcome,[11],inactive
same,outcome,[12],inactive
same,outcome,[13],inactive
same,outcome,[14],inactive
same,outcome,[15],inactive
same,outcome,[16],inactive
Oc1ccc2ccccc2c1,outcome,[17],inactive
same,outcome,[1],inactive
same,outcome,[2],inactive
same,outcome,[3],inactive
same,outcome,[4],inactive
same,outcome,[20],inactive
same,outcome,[5],inactive
same,outcome,[6],inactive
same,AC50,[7],36.9 µM (active)
same,AC50,[8],55.2 µM (active)
same,AC50,[9],61.7 µM (active)
same,AC50,[10],34.8 µM (active)
same,AC50,[11],38.2 µM (active)
same,AC50,[12],47.3 µM (active)
same,outcome,[13],inactive
same,AC50,[14],10.3 µM (active)
same,outcome,[15],inactive
same,outcome,[16],inactive
CCCCCCCC[Si](OCC)(OCC)OCC,outcome,[17],inactive
same,outcome,[1],inactive
same,outcome,[2],inactive
same,outcome,[18],inactive
same,outcome,[3],inactive
same,outcome,[4],inactive
same,outcome,[5],inactive
same,outcome,[6],inactive
same,outcome,[8],inactive
same,outcome,[10],inactive
same,outcome,[11],inactive
same,outcome,[12],inactive
same,outcome,[14],inactive
same,outcome,[15],inactive
CCCCOC(=O)CC(CC(=O)OCCCC)(OC(C)=O)C(=O)OCCCC,outcome,[17],inactive
same,outcome,[1],inactive
same,outcome,[2],inactive
same,outcome,[3],inactive
same,outcome,[19],inactive
same,outcome,[20],inactive
same,outcome,[5],inactive
same,outcome,[6],inactive
same,outcome,[7],inactive
same,outcome,[8],inactive
same,outcome,[10],inactive
same,outcome,[11],inactive
same,outcome,[12],inactive
same,outcome,[13],inactive
same,outcome,[14],inactive
same,outcome,[16],inactive
